What all share (test): NCI-60 one-dose screen, 48 h (100 = growth as untreated, 0 = no growth, -100 = all killed)
One experiment relates to HCT-15 colon. The conditions noted are these: 10 µM unless noted.
For another experiment, the system named is HT29 colon. The conditions noted are these: 10 µM unless noted.
Another experiment has as its system SNB-75 CNS. The conditions noted are these: 10 µM unless noted.
In the next experiment the test system is SNB-19 CNS. The conditions noted are these: 10 µM unless noted.
The next experiment has as its system U251 CNS. The conditions noted are these: 10 µM unless noted.
The next experiment has as its system PC-3 prostate. The conditions noted are these: 10 µM unless noted.
The subject of another experiment is UACC-62 melanoma. The conditions noted are these: 10 µM unless noted.
The subject of the next experiment is LOX IMVI melanoma. The conditions noted are these: 10 µM unless noted.
The test system of the next experiment is SK-MEL-28 melanoma. The conditions noted are these: 10 µM unless noted.
The subject of the next experiment is SK-MEL-2 melanoma. The conditions noted are these: 10 µM unless noted.
A further experiment has as its system EKVX NSCLC. The conditions noted are these: 10 µM.
The subject of a further experiment is SN12C renal. The conditions noted are these: 10 µM unless noted.
Another experiment concerns UO-31 renal. The conditions noted are these: 10 µM unless noted.
A further experiment has as its system TK-10 renal. The conditions noted are these: 10 µM unless noted.
A further experiment has as its system ACHN renal. The conditions noted are these: 10 µM unless noted.
The test system of a further experiment is CCRF-CEM leukemia. The conditions noted are these: 10 µM.
For a further experiment, the system named is MOLT-4 leukemia. The conditions noted are these: 10 µM unless noted.
Another experiment has as its system A498 renal. The conditions noted are these: 10 µM unless noted.
The next experiment concerns SK-MEL-5 melanoma. The conditions noted are these: 10 µM unless noted.
The test system of the next experiment is CAKI-1 renal. The conditions noted are these: 10 µM unless noted.

Compounds without any hit were thinned out: in the full panel of roughly 83,000, 20% have a hit.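 The test compound was applied at a single concentration to cells in 96-well plates for 48 hours, and percent growth was recorded.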 Values without a mark were called inactive. Activity calls are given as the source filed them. How the source made its calls: active means growth percent below 10; inactive means the rest.

With `CC(C)(C)C(=O)OCOP(=O)(OCOC(=O)C(C)(C)C)C1CC(O)N(O)C1=O` (configuration not stated), the growth was 34.7% with HCT-15 colon; 6.67% (active) with HT29 colon; 51.2% in the experiment on SNB-75 CNS; 16.1% with SNB-19 CNS; 6.74% (active) in the experiment on U251 CNS; 58.9% in the experiment with PC-3 prostate. In addition, the growth in the experiment on UACC-62 melanoma is 9.68% (active); in the experiment with LOX IMVI melanoma, 30.4%; in the experiment with SK-MEL-28 melanoma, 8.22% (active); in the experiment with SK-MEL-2 melanoma it was 45.9%; in the experiment with EKVX NSCLC, 66%; in the experiment on SN12C renal, 11.6%. Moreover, the growth is 18.6% with UO-31 renal; 63.6% with TK-10 renal; 42.7% in the experiment with ACHN renal; 4.09% (active) in the experiment on CCRF-CEM leukemia; 24.5% in the experiment with MOLT-4 leukemia.

For the molecule `CCOC(=O)CNS(=O)(=O)CC(=O)c1ccccc1`, the growth was 110% in the experiment with HCT-15 colon; 80.1% in the experiment with HT29 colon; 69.4% in the experiment on SNB-75 CNS; 94.3% with SNB-19 CNS; 96.7% in the experiment on U251 CNS; 92% in the experiment on PC-3 prostate. Further, the growth is 95.3% with UACC-62 melanoma; 104% in the experiment on LOX IMVI melanoma; 127% with SK-MEL-28 melanoma; 128% in the experiment with SK-MEL-2 melanoma; 90.3% with EKVX NSCLC; 84.2% with SN12C renal. Further, the growth was 86.6% in the experiment on UO-31 renal; 80.9% in the experiment on TK-10 renal; 99.5% with ACHN renal; 117% in the experiment on A498 renal; 105% with CCRF-CEM leukemia; 109% in the experiment on MOLT-4 leukemia.

Consider `CNCCCNCCCCNCCCN1C(=O)c2ccc3c4c(ccc(c24)C1=O)C(=O)N(CCCNCc1ccccc1OC)C3=O`, for which the growth is 46.8% in the experiment with HCT-15 colon; 4.56% (active) with HT29 colon; -0.885% (active) with SNB-75 CNS; 36% in the experiment on SNB-19 CNS; 41.2% with U251 CNS; 58.7% with PC-3 prostate. Further, the growth in the experiment with SK-MEL-5 melanoma is 10.7%; in the experiment with UACC-62 melanoma, -1.88% (active); with LOX IMVI melanoma, 8.88% (active); in the experiment on SK-MEL-2 melanoma, 14%; in the experiment on SN12C renal, 24.6%; in the experiment on UO-31 renal it was 16.8%. The growth in the experiment with TK-10 renal is 41.9%; with CAKI-1 renal it was 28.6%; in the experiment on A498 renal it was 45.1%; in the experiment with CCRF-CEM leukemia, 45.8%; in the experiment with MOLT-4 leukemia it was 24.9%.

For the molecule `CCCCCCC(=O)C(C)C`, the growth with HCT-15 colon is 102%; with HT29 colon it was 109%; in the experiment with SNB-75 CNS, 95.1%; with SNB-19 CNS, 107%; in the experiment on U251 CNS, 98.6%; in the experiment on PC-3 prostate, 100%. The growth with SK-MEL-5 melanoma is 101%; in the experiment on UACC-62 melanoma, 107%; with SK-MEL-28 melanoma it was 113%; with SK-MEL-2 melanoma, 115%; with SN12C renal, 104%; in the experiment on UO-31 renal, 92.3%. The growth in the experiment on TK-10 renal is 101%; in the experiment with ACHN renal it was 103%; in the experiment with CAKI-1 renal it was 91%; with A498 renal, 115%; with MOLT-4 leukemia, 96.6%.

In the case of `CCCCCCCCCCCC(=O)OC(C)C(=O)Nc1ccccc1` (configuration not stated), the growth with HCT-15 colon was 97%; in the experiment with HT29 colon, 99.7%; in the experiment on SNB-75 CNS, 71.9%; with SNB-19 CNS, 95.1%; in the experiment with U251 CNS, 97.7%; with PC-3 prostate, 90.3%. Besides, the growth in the experiment on SK-MEL-5 melanoma is 118%; with UACC-62 melanoma, 100%; in the experiment on SK-MEL-28 melanoma, 108%; in the experiment on SK-MEL-2 melanoma it was 97.6%; in the experiment on SN12C renal, 93%; in the experiment on UO-31 renal it was 78.2%. The growth was 94.9% with TK-10 renal; 87.6% in the experiment on ACHN renal; 91.2% in the experiment on CAKI-1 renal; 103% with A498 renal; 96.1% in the experiment on MOLT-4 leukemia.

In the case of `O=Nc1c(-c2c(O)[nH]c3cc(Br)ccc23)[nH]c2ccccc12`, the growth in the experiment on HCT-15 colon was 1.93% (active); in the experiment with HT29 colon, 0.864% (active); in the experiment with SNB-75 CNS, -13.3% (active); with SNB-19 CNS, 15.1%; in the experiment with U251 CNS it was 29.4%; in the experiment with PC-3 prostate, -2.93% (active). The growth in the experiment on UACC-62 melanoma is 38.9%; in the experiment on LOX IMVI melanoma, 8.85% (active); in the experiment with SK-MEL-28 melanoma, -100% (active); with SK-MEL-2 melanoma, -66.5% (active); in the experiment with EKVX NSCLC it was 29.8%; in the experiment with SN12C renal it was 16.7%. Besides, the growth with UO-31 renal was -28.9% (active); in the experiment with TK-10 renal, -10.5% (active); in the experiment on ACHN renal, 0.906% (active); in the experiment with CAKI-1 renal, 2.36% (active); in the experiment with A498 renal, -82% (active); in the experiment on CCRF-CEM leukemia it was -6.73% (active). Moreover, the growth in the experiment on MOLT-4 leukemia is -68.9% (active).

Regarding `Nc1ccc(S(=O)(=O)c2ccc(NO)cc2)cc1`, the growth in the experiment with HCT-15 colon was 116%; in the experiment on HT29 colon, 101%; in the experiment with SNB-75 CNS, 87.8%; in the experiment with SNB-19 CNS, 97.1%; in the experiment with U251 CNS, 101%; in the experiment with PC-3 prostate it was 96.8%. Further, the growth is 115% in the experiment with UACC-62 melanoma; 99.5% in the experiment on LOX IMVI melanoma; 105% in the experiment on SK-MEL-28 melanoma; 93.2% in the experiment on SK-MEL-2 melanoma; 90.5% in the experiment with EKVX NSCLC; 121% in the experiment on SN12C renal. For the same molecule, the growth with UO-31 renal is 84.2%; with TK-10 renal, 131%; with ACHN renal, 114%; with CAKI-1 renal, 102%; with A498 renal, 114%; in the experiment on CCRF-CEM leukemia, 91.8%. Moreover, the growth in the experiment with MOLT-4 leukemia is 95.9%.

As for `N#Cc1ccc(OCc2nc(N)nc(N)c2-c2ccc(Cl)c(Cl)c2)cc1`, the growth was 20.9% in the experiment with HCT-15 colon; 10.8% in the experiment with HT29 colon; 65.6% in the experiment on SNB-75 CNS; 38.2% in the experiment with SNB-19 CNS; 20.5% in the experiment with U251 CNS; 18.9% in the experiment on PC-3 prostate. For the same molecule, the growth in the experiment on SK-MEL-5 melanoma is 23.4%; in the experiment on UACC-62 melanoma, 12.2%; in the experiment with LOX IMVI melanoma it was 11.1%; with SK-MEL-2 melanoma, 29.8%; with UO-31 renal it was 40.4%; with TK-10 renal it was 40.9%. For the same molecule, the growth with ACHN renal is 19.4%; in the experiment with CAKI-1 renal, 13.9%; with A498 renal, 38.5%; in the experiment on CCRF-CEM leukemia, 18.5%; in the experiment with MOLT-4 leukemia, 22.9%.

In the case of `CCCCCCCCCCC1OC(C)CC(C)O1` (configuration not stated), the growth in the experiment with HCT-15 colon is 102%; in the experiment with HT29 colon it was 106%; with SNB-75 CNS, 95.4%; in the experiment on SNB-19 CNS, 109%; with U251 CNS, 105%; in the experiment on PC-3 prostate, 101%. The growth was 107% in the experiment on SK-MEL-5 melanoma; 107% with UACC-62 melanoma; 102% in the experiment with SK-MEL-28 melanoma; 105% in the experiment on SK-MEL-2 melanoma; 90.9% in the experiment with UO-31 renal; 100% with TK-10 renal. The growth was 97.8% in the experiment with ACHN renal, 95.7% with CAKI-1 renal, 102% in the experiment with A498 renal and 86.7% with MOLT-4 leukemia.

For the origin of these results see PubChem BioAssay (NCI).
